Several values for one entry are separate records, joined by “and”; a condition that tells them apart may be missing. Identical values can stand only once. The whole screen tested about 69,000 compounds, of which about 2,600 (3.8%) were called active. Rule as the data show it: active = activity change below about -70% (passing the limit was not always enough); inconclusive = no clear call, values can overlap the other calls. The sample as a whole holds a higher share of actives than the screen did.

The assay is described as follows: inhibitors of Toxoplasma growth in IFN-γ-primed hosts – cell-based, primary screen (AID 1259416).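 Also: host cells are HeLa cells infected with Toxoplasma gondii.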 The note with it: Toxoplasma gondii growth in IFN-gamma-treated host cells; hits give low values; concentration not given here.
Regarding `O=C(N[C@H]1C[C@H]2C(=O)NCC(=O)N2C1)c1cccc(Cn2cccn2)c1`, the activity change, negative = inhibition was -5.16% (inactive). Next, `Cc1nc(N)nc(C)c1CC(=O)N1CCC2(CCOCC2)CC1`: -82.2% (active). Next, `CN(C)C(=O)NC[C@H]1CCC[C@]2(CCN(Cc3nccs3)C2)O1`: -40.2% (inactive); `O=C(Nc1ccc(F)cc1F)c1c(O)c2ccccc2n(-c2ccccc2)c1=O`: 24% (inactive). Under `CCc1[nH]c2c(CNS(=O)(=O)N(C)C)cc(C)cc2c1C` stands -4.66% (inactive); under `CC(C)(C)CC(=O)OCC(=O)[C@@]1(O)CCC2C3CCC4=CC(=O)C=C[C@]4(C)C3[C@@H](O)C[C@@]21C` (stereo partly drawn), 6.39% (inactive).

As for `Cc1c(Br)c(C(F)(F)F)nn1CC(=O)N1CCCCC1`, the activity change, negative = inhibition is 2.94% (inactive). Under `COCc1ncc(CN2CCC(Cc3cccc(C(=O)O)c3)C2)cn1` (stereo not drawn) stands 3.4% (inactive); under `C[C@H]1CN([C@@H](C)CO)C(=O)c2cccc(NC(=O)c3ccc(-c4nccs4)cc3)c2O[C@@H]1CN(C)C(=O)Nc1ccc(C(F)(F)F)cc1`, -80.3% (active).

Consider `O=C1CCc2cc(NC(=O)c3cc(-c4ccccc4)nc4ccccc34)ccc2N1`, for which the activity change, negative = inhibition is -32.2% (inactive). Under `COc1cccc(CNC(=O)Nc2ccc(-c3nc(-c4cc(C)ccc4C)co3)cc2)c1` stands -13% (inactive). Take `COCc1ccc(C(=O)Nc2ccc3nc(C)[nH]c3c2)o1`: the activity change, negative = inhibition was -55.3% (inactive). Next, `O=C1CCCCC(=O)c2ccccc2N1`: -17.8% (inactive). As to `CC(=O)Nc1ccc(NC(=O)CSc2nnnn2C2CCCCC2)cc1`, the activity change, negative = inhibition was 2.96% (inactive). Next, `c1cnc2c(-c3cc(N4CCOCC4)ncn3)cccc2c1`: 12.9% (inactive); `CN1C2CCN(Cc3nccs3)CC2C[C@H]1Cn1cncn1` (stereo partly drawn): 4.21% (inactive). Under `COc1ccccc1CN1[C@@H]2CNC[C@H]1C2c1ccc(-c2cccc(C#N)c2)cc1` (stereo partly drawn) stands -25.9% (inactive) and -32% (inactive); under `COc1ccccc1OCc1cc(C(=O)NCCF)n[nH]1`, 35.8% (inactive); under `Nc1cc(C(F)(F)F)c(-c2cc(N3CCOCC3)nc(N3CCOCC3)n2)cn1`, -74.6% (active). Under `CN(Cc1nc(-c2ccncc2)no1)C(=O)c1cc2ccccc2s1` stands -2.68% (inactive); under `CCc1cnc(N2[C@H](C#N)[C@H](c3ccccc3-c3ccccc3C)[C@H]2CO)s1`, 18.5% (inactive). Take `CCOC(=O)c1cccnc1-c1ccc(OC)nc1`: the activity change, negative = inhibition is 14.5% (inactive). Under `Cc1cccc(C2c3[nH]c4ccccc4c3CCN2C(=O)C(=O)CCc2ccccc2)n1` (stereo not drawn) stands -13.8% (inactive); under `Cc1cc(N2CCN(c3nc(C)cc(C)n3)CC2)ncn1`, 3.08% (inactive). Take `Cc1cccc2[nH]nc(-c3cc(NCCN(C)C)nc4[nH]ccc34)c12`: the activity change, negative = inhibition is -0.259% (inactive). Next, `O=C(Cn1ncc2c(N3CCN(c4ccccc4)CC3)ncnc21)Nc1ccc(Cl)cc1`: -12.8% (inactive); `CC(C)(C)c1ccc(C(=O)NC(=S)Nc2ccc(N3CCCCC3)cc2)cc1`: -87.8% (active); `C[C@H]1CN([C@@H](C)CO)C(=O)CCCn2cc(nn2)CO[C@@H]1CN(C)S(=O)(=O)c1ccc(-n2cccn2)cc1`: -30.5% (inactive). As for `CC(C)N1CCN(C(=O)c2csc(-c3ccc(N4CCCC4)nc3)n2)CC1`, the activity change, negative = inhibition was -27.3% (inactive). Consider `C[C@@H]1CN([C@@H](C)CO)C(=O)c2cc(NS(=O)(=O)c3ccccc3)ccc2O[C@@H](C)CCCCO[C@H]1CN(C)C(=O)C1CCCCC1`, for which the activity change, negative = inhibition is -14.8% (inactive). Under `CN(CCCC1CCCO1)Cc1ncc[nH]1` (stereo not drawn) stands -1.64% (inactive); under `O=S(=O)(c1ccccc1)N1[C@H](CO)[C@@H]2c3ccccc3NC[C@@H]21`, -13.4% (inactive). `COc1ccc(OC)c(NC(=O)Cn2c(=O)cc(C(=O)N3CCCCC3)c3ccccc32)c1`: the activity change, negative = inhibition is 5.37% (inactive). For the compound `Cc1ccsc1C(=O)N1CCC2(C1)CN(c1cccc(F)c1)C(=O)CN2C` (stereo not drawn), the activity change, negative = inhibition was -102% (active). Next, `CCCn1cc(S(=O)(=O)NCC2CCC(c3ccc(C(N)=O)c(C)n3)CC2)c(C)n1` (stereo not drawn): 19.4% (inactive); `Cc1ccc(C23CC4CC(CC(CN)(C4)C2)C3)cc1C`: -89.5% (active); `Cc1nc(Nc2ccc(Cl)cc2)sc1C(=O)c1ccncc1`: 0.796% (inactive). Under `C[C@H]1CN([C@@H](C)CO)S(=O)(=O)c2ccc(C#CC3(O)CCCC3)cc2O[C@@H]1CN(C)C(=O)Nc1cccc(F)c1` stands -69.9% (inactive); under `Cc1[nH]c2ccccc2c1Sc1ccc(Cl)cc1`, -55.7% (inactive); under `Cc1ccc(-c2nc(Cn3nnc(C(=O)NCc4ccccn4)c3C)c(C)o2)cc1`, -57.8% (inactive). Under `COc1ccc(NS(=O)(=O)c2ccc(NC(=S)NC(=O)c3cccs3)cc2)nn1` stands 1.98% (inactive).

In the case of `O=C(O)C1CSC(C2CC=CCC2)N1` (stereo not drawn), the activity change, negative = inhibition was 3.83% (inactive).

Turning to `Cc1ccsc1-c1cn(CC2(Cn3ccnc3C)CC2)nn1`, the activity change, negative = inhibition is 8.54% (inactive).

Take `C[C@@H]1COCCN1c1cc(C2(S(C)(=O)=O)CC2)nc(-c2cccc3[nH]ccc23)n1`: the activity change, negative = inhibition is -82.8% (active). Next, `c1cncc(-c2nc3c(c(NCCC4CCOC4)n2)CCNC3)c1` (stereo not drawn): -9.13% (inactive); `O=S(=O)(NCCC1=CCCCC1)c1ccc(S(=O)(=O)NC2CCCCC2)cc1`: -84.3% (active).

On to `Cc1ccccc1-c1nc(Cn2nnc(C(=O)Nc3c(C)cccc3C)c2C)c(C)o1`, for which the activity change, negative = inhibition is -38.6% (inactive). Under `Cc1cccc(Cl)c1NC(=O)N1CCN(CC(C)C)C(=O)C1C` (stereo not drawn) stands -2.03% (inactive); under `CCc1c2c(nc3ccc(O)cc13)-c1cc3c(c(=O)n1C2)COC(=O)[C@]3(O)CC`, -86.3% (active); under `CN(C[C@@H]1[C@H](c2ccccc2)[C@@H](CO)N1Cc1ccccn1)S(C)(=O)=O`, 2.44% (inactive). Under `Cc1cccc(-c2nc(C)c(CCNC(=O)C(=O)Nc3cccc(Cl)c3)s2)c1` stands -6.82% (inactive); under `O=C(Nc1cccc(Cl)c1)c1c(O)c2cccnc2n(-c2ccc(F)cc2)c1=O`, 195% (inactive); under `c1ccc(N2CCC3(COCCN(c4ncccn4)C3)C2)nc1` (stereo not drawn), -3.03% (inactive). Next, `CCOc1ccccc1CNC(=O)c1nc(-c2cccc(F)c2)n2c1CCCCC2`: -84.4% (active). Take `COc1ccc2c3c(n(C)c2c1)[C@H](CO)N(Cc1ccccc1Cl)CC31CN(C(=O)CN(C)C)C1`: the activity change, negative = inhibition was -29.5% (inactive). Next, `C[C@@H]1CN([C@H](C)CO)C(=O)c2cccc(NC(=O)NC3CCCCC3)c2O[C@H]1CN(C)Cc1ccc(C(F)(F)F)cc1`: -74.3% (active). Next, `Cc1cccc(-c2[nH]n3c(=O)cc(C(C)n4cnc5ccccc5c4=O)nc3c2C)c1` (stereo not drawn): -29.3% (inactive); `COC(=O)c1c(NCc2c(C)noc2C)c2cccc(Cl)c2[nH]c1=O`: 7.07% (inactive); `CCc1ccc(NC(=O)c2c(O)c3cccnc3n(-c3ccccc3)c2=O)cc1`: 86% (inactive). Under `CC1(C)Cc2cc(-c3cncn3CCNC3CCS(=O)(=O)C3)ccc2O1` (stereo not drawn) stands 2.55% (inactive).

For the compound `N#C[C@H]1N[C@H](CO)[C@H]1c1ccc(-c2cccc(F)c2)cc1`, the activity change, negative = inhibition was 17.8% (inactive).

With `COc1ccc(-c2noc(-c3c(O)c4ccccc4n(C)c3=O)n2)cc1F`, the activity change, negative = inhibition is 31.1% (inactive). Next, `Cc1nc2ccccc2c(=O)n1-c1cccc2ccccc12`: 0.633% (inactive); `O=C(Nc1ccc(OCc2ccccc2)cc1)OCC1CN(Cc2ccccc2)CCO1` (stereo not drawn): -88.7% (active). Next, `CCc1ccccc1NC(=O)Cn1ncc2c(N(CC)CC)ncnc21`: -34.2% (inactive). Under `CCOc1cccc(CC(=O)N2CCc3c([nH]c4ccccc34)C2c2ccc(F)cc2)c1OCC` (stereo not drawn) stands -74.9% (active); under `Cc1cnc(CN(C)C(=O)C(C)(C)NC(=O)c2cccs2)[nH]1`, -13.9% (inactive).

As to `COCCN1CC2(CCOCC2)c2cc(NC(=O)C3CCC3)ccc21`, the activity change, negative = inhibition is -48.6% (inactive). Under `C[C@H](CO)N1C[C@H](C)[C@@H](CN(C)S(=O)(=O)c2ccc([N+](=O)[O-])cc2)OCc2ccccc2-c2c(n(C)c3ccccc23)C1=O` stands -73.3% (active); under `Cc1cccnc1CN(C)C(=O)c1cc(CN2CCC(Cc3ccccc3)CC2)on1`, 9.1% (inactive).

For the compound `COc1ccccc1C(=O)Nc1ccc(N2CCN(C)CC2)cc1`, the activity change, negative = inhibition is -6.5% (inactive). Next, `COc1cccc(NC(=O)N2CCC3(CC2)CC(=O)c2ccccc2O3)c1`: -5.86% (inactive); `COc1ccc(S(=O)(=O)N2CCc3nc(-c4ccccc4)sc3C2)cc1OC`: 62% (inactive); `C[C@H]1CN([C@@H](C)CO)C(=O)CCCn2cc(nn2)CO[C@@H]1CN(C)S(=O)(=O)c1cccc(C#N)c1`: 24.6% (inactive). For the compound `CCc1nnc(CN(CC)C(=O)c2cccc(-c3ccc(C)o3)c2)o1`, the activity change, negative = inhibition was 0.889% (inactive). Under `CO[C@@H]1CN(C)C(=O)c2cc(NC(=O)NC3CCCCC3)ccc2OC[C@H](C)N(CC2CCOCC2)C[C@H]1C` stands -30.9% (inactive); under `Cc1cc(-c2ccccc2CN2CCOCC2)ccc1NC(=O)c1cccnc1`, -6.76% (inactive); under `CSc1nnc(SC)n1CCNC(=O)Nc1cccc(Cl)c1`, -80.6% (active). For `COc1ccc(C(=O)N2CC(C(=O)N3CCOCC3)C3(CCOCC3)C2)cc1` (stereo not drawn), the activity change, negative = inhibition is 2.42% (inactive). On to `O=C(O)CSc1nnc(-c2ccn[nH]2)n1-c1ccccc1Cl`, for which the activity change, negative = inhibition is 55.4% (inactive). Next, `O=C(C1CCN(S(=O)(=O)c2ccc3[nH]c(=O)ccc3c2)CC1)N1CCN(c2ccccc2F)CC1`: 27.2% (inactive); `CCOC(=O)c1nc(NCCc2c[nH]c3ccc(Cl)cc23)c2c(C)noc2n1`: 46.7% (inactive); `Clc1ccc(-c2noc3c2CN(CCn2cc(Cl)cn2)CC3)cc1`: -72.1% (active).

As for `C=CC(=O)Nc1ccc2c(c1)CCC(=O)N2CC`, the activity change, negative = inhibition was -3.01% (inactive). On to `COc1ccc(-c2cccc(-c3nnc(C)s3)c2)c(OC)c1`, for which the activity change, negative = inhibition was -81.9% (active).

Consider `Cc1ccc(S(=O)(=O)Nc2ccc3c(c2)C(=O)N([C@H](C)CO)C[C@@H](C)[C@H](CN(C)S(=O)(=O)c2cccs2)OCCCC[C@@H](C)O3)cc1`, for which the activity change, negative = inhibition is -131% (active). Next, `Cc1ccc(C(=O)N2CCC3(CC2)C(=O)N(C)CCN3CC2CC2)cn1`: 1.05% (inactive); `C[C@H](CO)N1C[C@H](C)[C@H](CN(C)Cc2ccncc2)Oc2ccc(NS(=O)(=O)c3ccc(F)cc3)cc2CC1=O`: 33.3% (inactive).

Values taken from PubChem BioAssay AID1259416 (Broad Institute, 2018).
